Holding throughout (assay): DAPPL (digital affinity profiling via proximity ligation, sequencing); 10 mM Tris-HCl pH 7.5, 50 mM NaCl, 1 mM DTT, 4% glycerol, room temperature, 30 min; GST-TFs on glutathione beads, 16-mer random dsDNA library, 0.1% formaldehyde crosslink after washing; high values mean tight binding
In one test the target is T1, FEV (Homo sapiens, UniProt Q99581 1-238).
T1 sequence: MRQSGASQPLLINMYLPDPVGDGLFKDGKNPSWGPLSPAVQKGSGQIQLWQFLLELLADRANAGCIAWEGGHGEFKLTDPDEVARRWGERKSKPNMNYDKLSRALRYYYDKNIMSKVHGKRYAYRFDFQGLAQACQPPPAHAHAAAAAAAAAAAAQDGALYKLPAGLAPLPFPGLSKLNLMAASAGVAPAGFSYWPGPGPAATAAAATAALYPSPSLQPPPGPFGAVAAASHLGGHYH
Particulars: protein: recombinant; tags: N-terminal GST; dsDNA, one strand shown. An outline of the steps: (§1)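 After expression in yeast as GST fusions, human transcription factors were bound to glutathione beads, DNA-barcoded and mixed with a tag-only sample. The pools were incubated with 200 nmole of a 16-mer random double-stranded DNA library in Tris/NaCl/DTT/glycerol buffer (30 min, room temperature), washed and crosslinked with 0.1% formaldehyde. Proximity ligation with BsaI/T4 ligase ran for 1 h at 37 °C, before PCR amplification and sequencing on an Illumina NextSeq500. Binding signal is a hexamer's read frequency for a factor divided by its frequency for the tag-only sample.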

In the next test the target is ETV5 (Homo sapiens, UniProt P41161 1-510). The note with it: protein: recombinant; tags: N-terminal GST; dsDNA, one strand shown. Put shortly:
as §1

The target of another test is HSF1 (Homo sapiens, UniProt Q00613 1-529). Particulars: protein: recombinant; tags: N-terminal GST; chain copies: 3; dsDNA, one strand shown. An outline of the steps:
as §1

Another test deals with T2, SPIC (Homo sapiens, UniProt Q8N5J4 1-248).
T2 sequence: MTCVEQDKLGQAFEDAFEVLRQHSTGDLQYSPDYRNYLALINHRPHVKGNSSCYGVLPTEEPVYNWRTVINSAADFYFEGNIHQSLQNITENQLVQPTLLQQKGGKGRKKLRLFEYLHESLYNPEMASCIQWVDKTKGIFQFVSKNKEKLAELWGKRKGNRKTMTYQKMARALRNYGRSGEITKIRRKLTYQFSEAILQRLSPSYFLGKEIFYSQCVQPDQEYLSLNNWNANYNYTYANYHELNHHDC
The note with it: protein: recombinant; tags: N-terminal GST; dsDNA, one strand shown. Put shortly: as §1

For a further test, the target named is ELF4 (Homo sapiens, UniProt Q99607 1-663). Particulars: protein: recombinant; tags: N-terminal GST; dsDNA, one strand shown. Put shortly:
as §1

The next test concerns the target T3, ELK4 (Homo sapiens, UniProt P28324-2 1-405).
T3 sequence: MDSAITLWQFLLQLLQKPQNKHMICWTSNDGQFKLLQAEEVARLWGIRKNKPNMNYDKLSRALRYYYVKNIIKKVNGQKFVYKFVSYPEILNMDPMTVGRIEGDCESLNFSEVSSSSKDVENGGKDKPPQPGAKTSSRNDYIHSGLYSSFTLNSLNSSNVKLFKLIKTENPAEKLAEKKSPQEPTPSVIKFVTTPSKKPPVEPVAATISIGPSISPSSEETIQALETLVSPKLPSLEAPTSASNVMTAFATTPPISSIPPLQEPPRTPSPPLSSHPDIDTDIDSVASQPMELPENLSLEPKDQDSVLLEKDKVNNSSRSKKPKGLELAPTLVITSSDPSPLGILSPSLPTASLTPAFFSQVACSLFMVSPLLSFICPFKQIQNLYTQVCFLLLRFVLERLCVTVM
Particulars: protein: recombinant; tags: N-terminal GST; dsDNA, one strand shown. An outline of the steps: as §1

The next test deals with T4, ETV2 (Homo sapiens, UniProt O00321 1-342).
T4 sequence: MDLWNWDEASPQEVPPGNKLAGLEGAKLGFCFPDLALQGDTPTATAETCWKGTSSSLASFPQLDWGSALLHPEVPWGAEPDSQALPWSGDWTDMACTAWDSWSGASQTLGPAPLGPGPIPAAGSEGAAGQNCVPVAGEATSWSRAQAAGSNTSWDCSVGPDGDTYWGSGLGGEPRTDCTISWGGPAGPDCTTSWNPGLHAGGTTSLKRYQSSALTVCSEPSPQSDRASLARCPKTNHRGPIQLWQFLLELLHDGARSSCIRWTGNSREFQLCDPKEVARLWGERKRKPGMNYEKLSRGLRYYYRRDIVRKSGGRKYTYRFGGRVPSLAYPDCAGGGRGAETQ
Particulars: protein: recombinant; tags: N-terminal GST; dsDNA, one strand shown. Put shortly:
as §1

The next test deals with T5, ELF3 (Homo sapiens, UniProt P78545 1-371).
T5 sequence: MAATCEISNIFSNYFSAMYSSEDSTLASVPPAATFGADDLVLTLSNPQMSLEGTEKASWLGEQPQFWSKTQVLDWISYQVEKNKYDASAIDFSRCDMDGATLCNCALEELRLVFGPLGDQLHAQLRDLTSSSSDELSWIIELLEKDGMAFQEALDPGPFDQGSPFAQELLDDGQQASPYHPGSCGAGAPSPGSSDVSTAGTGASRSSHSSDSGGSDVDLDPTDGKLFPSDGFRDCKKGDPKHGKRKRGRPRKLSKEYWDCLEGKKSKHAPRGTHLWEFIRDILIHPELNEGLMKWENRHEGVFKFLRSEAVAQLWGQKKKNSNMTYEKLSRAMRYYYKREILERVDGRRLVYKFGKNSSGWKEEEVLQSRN
The note with it: protein: recombinant; tags: N-terminal GST; dsDNA, one strand shown. An outline of the steps:
as §1

In another test the target is CRX (Homo sapiens, UniProt O43186 1-299). Particulars: protein: recombinant; tags: N-terminal GST; dsDNA, one strand shown. An outline of the steps: as §1
A further test addresses ETV1 (Homo sapiens, UniProt P50549 1-477). The note with it: protein: recombinant; tags: N-terminal GST; dsDNA, one strand shown. An outline of the steps:
as §1

Another test concerns the target T6, ERF (Homo sapiens, UniProt P50548 1-548).
T6 sequence: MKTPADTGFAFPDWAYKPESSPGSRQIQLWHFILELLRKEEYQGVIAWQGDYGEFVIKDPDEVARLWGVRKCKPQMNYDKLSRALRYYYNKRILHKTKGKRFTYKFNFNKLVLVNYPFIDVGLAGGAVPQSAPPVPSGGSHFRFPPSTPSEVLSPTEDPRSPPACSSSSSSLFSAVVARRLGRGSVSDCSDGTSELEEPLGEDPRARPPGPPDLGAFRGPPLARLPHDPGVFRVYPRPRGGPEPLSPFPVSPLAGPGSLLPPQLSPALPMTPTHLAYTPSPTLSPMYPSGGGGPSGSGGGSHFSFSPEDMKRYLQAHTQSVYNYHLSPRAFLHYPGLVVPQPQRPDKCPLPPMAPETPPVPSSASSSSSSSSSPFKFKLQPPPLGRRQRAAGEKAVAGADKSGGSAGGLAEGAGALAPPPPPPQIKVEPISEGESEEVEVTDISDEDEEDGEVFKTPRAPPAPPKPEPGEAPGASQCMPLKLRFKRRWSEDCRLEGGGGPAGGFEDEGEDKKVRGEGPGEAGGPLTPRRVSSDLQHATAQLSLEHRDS
The note with it: protein: recombinant; tags: N-terminal GST; dsDNA, one strand shown. Put shortly: as §1

The next test addresses T7, ETV3L (Homo sapiens, UniProt Q6ZN32 1-361).
T7 sequence: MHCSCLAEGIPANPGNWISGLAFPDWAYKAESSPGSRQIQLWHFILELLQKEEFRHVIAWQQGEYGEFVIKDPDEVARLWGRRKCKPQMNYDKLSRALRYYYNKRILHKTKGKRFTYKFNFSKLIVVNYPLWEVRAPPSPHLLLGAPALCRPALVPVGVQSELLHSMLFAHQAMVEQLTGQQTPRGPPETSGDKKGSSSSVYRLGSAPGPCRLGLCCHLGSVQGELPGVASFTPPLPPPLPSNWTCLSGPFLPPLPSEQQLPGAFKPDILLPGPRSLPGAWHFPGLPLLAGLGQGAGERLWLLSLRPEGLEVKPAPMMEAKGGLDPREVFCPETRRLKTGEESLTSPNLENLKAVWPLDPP
The note with it: protein: recombinant; tags: N-terminal GST; dsDNA, one strand shown. An outline of the steps:
as §1

Another test has as its target T8, ETS2 (Homo sapiens, UniProt P15036 1-469).
T8 sequence: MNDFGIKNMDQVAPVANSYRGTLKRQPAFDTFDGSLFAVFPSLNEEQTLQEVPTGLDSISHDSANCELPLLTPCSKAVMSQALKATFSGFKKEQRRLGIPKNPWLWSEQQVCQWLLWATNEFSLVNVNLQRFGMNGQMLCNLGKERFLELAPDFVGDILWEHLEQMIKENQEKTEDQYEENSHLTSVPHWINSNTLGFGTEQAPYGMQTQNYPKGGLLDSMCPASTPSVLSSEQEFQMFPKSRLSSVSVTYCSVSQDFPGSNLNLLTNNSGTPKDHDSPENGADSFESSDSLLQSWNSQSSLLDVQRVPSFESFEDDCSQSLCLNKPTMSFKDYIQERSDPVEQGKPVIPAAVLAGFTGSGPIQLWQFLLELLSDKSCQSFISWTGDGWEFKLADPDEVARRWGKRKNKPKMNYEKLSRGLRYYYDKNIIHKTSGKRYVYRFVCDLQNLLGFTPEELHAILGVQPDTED
The note with it: protein: recombinant; tags: N-terminal GST; dsDNA, one strand shown. Put shortly: as §1

A further test deals with T9, SPDEF (Homo sapiens, UniProt O95238 1-335).
T9 sequence: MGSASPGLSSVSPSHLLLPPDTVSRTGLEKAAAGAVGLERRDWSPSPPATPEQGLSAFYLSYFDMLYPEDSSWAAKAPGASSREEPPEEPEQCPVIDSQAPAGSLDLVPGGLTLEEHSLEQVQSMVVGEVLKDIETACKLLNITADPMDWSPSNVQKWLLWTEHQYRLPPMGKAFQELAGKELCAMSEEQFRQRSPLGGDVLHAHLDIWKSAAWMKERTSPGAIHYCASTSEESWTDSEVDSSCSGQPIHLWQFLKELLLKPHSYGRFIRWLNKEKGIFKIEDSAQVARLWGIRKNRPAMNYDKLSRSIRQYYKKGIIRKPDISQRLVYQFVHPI
The note with it: protein: recombinant; tags: N-terminal GST; dsDNA, one strand shown. An outline of the steps:
as §1

The target of a further test is T10, ETV7 (Homo sapiens, UniProt Q9Y603 1-341).
T10 sequence: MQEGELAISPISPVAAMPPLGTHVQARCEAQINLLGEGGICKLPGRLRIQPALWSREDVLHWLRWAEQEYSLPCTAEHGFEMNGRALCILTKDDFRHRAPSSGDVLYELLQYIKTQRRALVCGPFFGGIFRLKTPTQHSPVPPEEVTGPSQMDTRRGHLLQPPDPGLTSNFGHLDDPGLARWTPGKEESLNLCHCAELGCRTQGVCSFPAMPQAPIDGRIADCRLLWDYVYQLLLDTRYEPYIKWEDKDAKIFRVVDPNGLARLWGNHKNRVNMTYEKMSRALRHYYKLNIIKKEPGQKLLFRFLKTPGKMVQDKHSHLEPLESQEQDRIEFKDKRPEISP
Particulars: protein: recombinant; tags: N-terminal GST; dsDNA, one strand shown. Put shortly:
as §1

In the next test the target is T11, ELF5 (Homo sapiens, UniProt Q9UKW6-2 1-255).
T11 sequence: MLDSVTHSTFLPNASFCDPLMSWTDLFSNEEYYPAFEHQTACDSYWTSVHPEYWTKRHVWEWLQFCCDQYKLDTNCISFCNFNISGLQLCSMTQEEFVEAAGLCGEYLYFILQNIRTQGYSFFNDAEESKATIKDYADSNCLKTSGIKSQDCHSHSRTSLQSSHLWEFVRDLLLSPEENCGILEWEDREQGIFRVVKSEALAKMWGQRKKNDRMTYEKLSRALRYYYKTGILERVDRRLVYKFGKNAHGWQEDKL
Particulars: protein: recombinant; tags: N-terminal GST; dsDNA, one strand shown. Put shortly:
as §1

A further test concerns the target T12, ETV3 (Homo sapiens, UniProt P41162-2 1-143).
T12 sequence: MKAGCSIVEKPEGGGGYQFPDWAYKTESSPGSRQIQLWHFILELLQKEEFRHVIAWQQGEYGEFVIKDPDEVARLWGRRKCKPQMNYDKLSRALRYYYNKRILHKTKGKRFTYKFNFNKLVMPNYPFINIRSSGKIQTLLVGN
Particulars: protein: recombinant; tags: N-terminal GST; dsDNA, one strand shown. An outline of the steps: as §1

For the next test, the target named is ETV6 (Homo sapiens, UniProt P41212 1-452). The note with it: protein: recombinant; tags: N-terminal GST; dsDNA, one strand shown. An outline of the steps: as §1
Sequence of ETV6 (P41212 whole entry): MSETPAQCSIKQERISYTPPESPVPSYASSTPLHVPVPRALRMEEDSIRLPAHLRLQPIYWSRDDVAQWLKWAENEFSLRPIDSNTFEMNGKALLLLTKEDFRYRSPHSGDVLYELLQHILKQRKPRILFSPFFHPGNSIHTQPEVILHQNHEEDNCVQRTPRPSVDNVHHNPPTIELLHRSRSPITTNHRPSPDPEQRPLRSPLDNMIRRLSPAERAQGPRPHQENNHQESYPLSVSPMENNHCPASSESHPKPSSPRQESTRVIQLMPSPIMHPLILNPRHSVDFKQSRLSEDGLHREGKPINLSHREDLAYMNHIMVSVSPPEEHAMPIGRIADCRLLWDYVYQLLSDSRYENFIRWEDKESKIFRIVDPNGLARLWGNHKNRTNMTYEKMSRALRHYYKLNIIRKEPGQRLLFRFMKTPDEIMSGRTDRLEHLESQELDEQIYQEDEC

Sequence of CRX (O43186 whole entry): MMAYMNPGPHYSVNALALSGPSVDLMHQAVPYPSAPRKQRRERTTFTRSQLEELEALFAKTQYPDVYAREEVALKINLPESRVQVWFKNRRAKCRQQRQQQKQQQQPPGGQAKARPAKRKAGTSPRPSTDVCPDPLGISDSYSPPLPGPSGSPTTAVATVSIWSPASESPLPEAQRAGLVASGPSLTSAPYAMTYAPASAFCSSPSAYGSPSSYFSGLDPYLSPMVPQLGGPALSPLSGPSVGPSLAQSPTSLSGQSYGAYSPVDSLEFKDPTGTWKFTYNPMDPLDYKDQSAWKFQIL
Sequence of ETV5 (P41161 whole entry): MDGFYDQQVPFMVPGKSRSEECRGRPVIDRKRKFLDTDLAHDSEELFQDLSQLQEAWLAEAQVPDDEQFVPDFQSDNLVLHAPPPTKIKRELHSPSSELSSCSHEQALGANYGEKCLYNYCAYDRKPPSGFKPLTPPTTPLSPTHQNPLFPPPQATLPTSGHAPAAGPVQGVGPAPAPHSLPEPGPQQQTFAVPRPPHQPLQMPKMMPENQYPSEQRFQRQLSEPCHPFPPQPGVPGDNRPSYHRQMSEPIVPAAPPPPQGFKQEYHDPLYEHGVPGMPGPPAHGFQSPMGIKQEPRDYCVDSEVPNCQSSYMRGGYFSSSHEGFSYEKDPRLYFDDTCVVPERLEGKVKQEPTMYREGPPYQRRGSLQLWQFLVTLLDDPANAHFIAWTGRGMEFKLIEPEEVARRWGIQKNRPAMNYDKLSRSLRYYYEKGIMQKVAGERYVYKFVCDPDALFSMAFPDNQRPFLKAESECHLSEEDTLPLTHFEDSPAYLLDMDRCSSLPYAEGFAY
Sequence of ETV1 (P50549 whole entry): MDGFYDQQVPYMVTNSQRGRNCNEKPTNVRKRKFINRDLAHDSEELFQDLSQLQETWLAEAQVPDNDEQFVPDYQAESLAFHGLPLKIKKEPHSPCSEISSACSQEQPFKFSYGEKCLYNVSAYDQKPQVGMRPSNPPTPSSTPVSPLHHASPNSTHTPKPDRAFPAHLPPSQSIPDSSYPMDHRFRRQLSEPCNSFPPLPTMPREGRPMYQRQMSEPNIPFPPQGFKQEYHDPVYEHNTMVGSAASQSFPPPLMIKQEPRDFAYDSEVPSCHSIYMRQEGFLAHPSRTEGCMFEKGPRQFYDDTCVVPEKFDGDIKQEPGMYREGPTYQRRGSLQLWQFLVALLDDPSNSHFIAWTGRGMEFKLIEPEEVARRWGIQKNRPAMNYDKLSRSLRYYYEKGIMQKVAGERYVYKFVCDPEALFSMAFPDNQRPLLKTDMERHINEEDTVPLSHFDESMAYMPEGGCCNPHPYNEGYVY
Sequence of HSF1 (Q00613 whole entry): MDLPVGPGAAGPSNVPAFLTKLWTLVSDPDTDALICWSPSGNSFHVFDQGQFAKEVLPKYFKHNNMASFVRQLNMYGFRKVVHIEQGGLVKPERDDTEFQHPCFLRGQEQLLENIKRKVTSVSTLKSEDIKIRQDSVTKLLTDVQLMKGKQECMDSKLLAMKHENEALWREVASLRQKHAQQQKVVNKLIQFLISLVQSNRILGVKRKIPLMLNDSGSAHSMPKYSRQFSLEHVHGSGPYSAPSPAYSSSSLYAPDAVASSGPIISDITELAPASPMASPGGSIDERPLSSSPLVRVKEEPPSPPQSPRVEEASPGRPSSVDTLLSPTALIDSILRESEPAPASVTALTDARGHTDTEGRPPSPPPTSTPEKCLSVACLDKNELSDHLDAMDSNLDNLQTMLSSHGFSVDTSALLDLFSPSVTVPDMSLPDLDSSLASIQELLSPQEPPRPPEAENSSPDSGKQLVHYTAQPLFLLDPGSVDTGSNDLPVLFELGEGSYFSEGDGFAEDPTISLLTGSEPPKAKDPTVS
Sequence of ELF4 (Q99607 whole entry): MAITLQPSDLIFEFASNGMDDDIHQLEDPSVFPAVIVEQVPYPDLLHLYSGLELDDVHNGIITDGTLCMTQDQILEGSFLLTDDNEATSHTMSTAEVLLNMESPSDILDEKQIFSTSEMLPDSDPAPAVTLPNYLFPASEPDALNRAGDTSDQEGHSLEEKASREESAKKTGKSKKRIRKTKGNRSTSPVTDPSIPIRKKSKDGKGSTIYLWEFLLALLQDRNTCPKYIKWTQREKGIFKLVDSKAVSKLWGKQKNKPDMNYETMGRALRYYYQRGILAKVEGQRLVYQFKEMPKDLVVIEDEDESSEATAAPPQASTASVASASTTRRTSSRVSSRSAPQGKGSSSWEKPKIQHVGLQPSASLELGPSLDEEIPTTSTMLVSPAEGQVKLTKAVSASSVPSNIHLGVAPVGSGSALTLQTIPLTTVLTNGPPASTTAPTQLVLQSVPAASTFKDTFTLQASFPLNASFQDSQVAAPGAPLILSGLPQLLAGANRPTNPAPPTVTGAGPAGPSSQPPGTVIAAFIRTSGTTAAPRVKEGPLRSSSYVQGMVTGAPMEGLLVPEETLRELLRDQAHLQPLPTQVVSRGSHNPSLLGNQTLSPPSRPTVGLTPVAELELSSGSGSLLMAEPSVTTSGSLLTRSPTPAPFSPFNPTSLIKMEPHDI

With TGAACA, the binding signal in the test with FEV is 1.21 fold enrichment (6-mer frequency, TF over GST control); with ETV5, 1.2 fold enrichment (6-mer frequency, TF over GST control); with HSF1, 1.18 fold enrichment (6-mer frequency, TF over GST control); with SPIC it was 1.29 fold enrichment (6-mer frequency, TF over GST control); with ELF4, 1.24 fold enrichment (6-mer frequency, TF over GST control); with ELK4 it was 1.4 fold enrichment (6-mer frequency, TF over GST control). Besides, the binding signal in the test with ETV2 is 1.27 fold enrichment (6-mer frequency, TF over GST control); with ELF3, 1.3 fold enrichment (6-mer frequency, TF over GST control); with CRX, 1.06 fold enrichment (6-mer frequency, TF over GST control); in the test with ETV1, 1.27 fold enrichment (6-mer frequency, TF over GST control); in the test with ERF, 1.27 fold enrichment (6-mer frequency, TF over GST control); with ETV3L, 1.31 fold enrichment (6-mer frequency, TF over GST control). Moreover, the binding signal with ETS2 was 1.18 fold enrichment (6-mer frequency, TF over GST control); in the test with SPDEF, 1.22 fold enrichment (6-mer frequency, TF over GST control); with ETV7 it was 1.21 fold enrichment (6-mer frequency, TF over GST control); with ELF5 it was 1.26 fold enrichment (6-mer frequency, TF over GST control); with ETV3 it was 1.25 fold enrichment (6-mer frequency, TF over GST control); with ETV6, 1.21 fold enrichment (6-mer frequency, TF over GST control).

Source of the values: PMC7862700, “An all-to-all approach to the identification of sequence-specific readers for epigenetic DNA modifications on cytosine”.
